The sample as a whole holds a higher share of hits than the screen did.
STK33 kin inh = blocks human STK33 kinase activity; Q9BYT3; ADP-Glo luminescence, MBP substrate; inhibition, % at 12.5 µM; hit rate 0.44% among 27,000; AID 2322; in the data active = inhibition above about 20%
NOMO-1 viab = STK33 inhibitor candidate reducing NOMO-1 cell viability. NOMO-1 AML viability, CellTiter-Glo luminescence, 72 h. hit rate 7.5% among 37,000. inhibition, % (no concentration beside the values); in the data active = inhibition above about 80%
PD-1 reverse act = reversal of PD-1 mediated T-cell inhibition; primary human CD4 T cells, PD-L1 beads, CellTiter-Glo 96 h; activation, % (no concentration beside the values); 29,000 tested, under 10 active; AID 2316; call rule not given here;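 also: 0% = median vehicle wells and 100% = positive control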
Numbers without * were called inactive.

Results for CC(C)(C)c1cc(C(F)(F)F)c(C#N)c(SCC(=O)Nc2sc3c(c2C#N)CCCC3)n1 ?
STK33 kin inh: -1; NOMO-1 viab: 97*

Results for C[C@@H]1CN([C@@H](C)CO)C(=O)c2cc(NC(=O)Nc3cccc4ccccc34)ccc2O[C@@H]1CN(C)Cc1ccccc1 ?
STK33 kin inh: 1; NOMO-1 viab: 34; PD-1 reverse act: 1

How did C[C@H]1CN([C@@H](C)CO)C(=O)Cc2cc(NC(=O)C3CCCCC3)ccc2O[C@H]1CN(C)S(=O)(=O)c1ccc(Cl)cc1 do in these assays?
STK33 kin inh: -3; NOMO-1 viab: 2; PD-1 reverse act: -1

What do the screens show for `C[C@@H]1CN([C@@H](C)CO)C(=O)Cc2cc(NC(=O)CCCCCC(=O)Nc3ccccc3N)ccc2O[C@@H]1CN(C)Cc1ccccc1`?
NOMO-1 viab: 113*; PD-1 reverse act: -1

How did COc1ccc(CN(C)C[C@H]2Oc3ccc(NC(=O)Nc4ccc(F)cc4)cc3C(=O)N([C@H](C)CO)C[C@H]2C)cc1 do in these assays?
NOMO-1 viab: 5; PD-1 reverse act: -1

What do the screens show for `O=C(CSc1nc2cc(Cl)ccc2s1)Nc1ccc2c(c1)OCCO2`?
STK33 kin inh: 1; NOMO-1 viab: -11; PD-1 reverse act: 1

What do the screens show for `Cc1ccc(S(=O)(=O)Nc2ccc3c(c2)CC(=O)N([C@H](C)CO)C[C@@H](C)[C@H](CN(C)CC2CC2)O3)cc1`?
NOMO-1 viab: 12

What do the screens show for `COC(=O)c1ccc(OC(=O)CS(=O)c2ccc(C(F)(F)F)cc2[N+](=O)[O-])cc1` (stereo not given)?
STK33 kin inh: 0; NOMO-1 viab: 109*

How did COc1ccc(CN(C)C[C@@H]2Oc3c(NC(=O)Nc4ccc(OC)cc4)cccc3C(=O)N([C@@H](C)CO)C[C@@H]2C)cc1 do in these assays?
NOMO-1 viab: 15; PD-1 reverse act: 1

How did C[C@@H]1CN([C@@H](C)CO)C(=O)c2cc(NS(=O)(=O)c3ccc(F)cc3)ccc2O[C@@H]1CN(C)Cc1ccc(Oc2ccccc2)cc1 do in these assays?
NOMO-1 viab: 112*

How did O=c1[nH]c2ccccc2nc1/C=C(/O)c1cccc2ccccc12 do in these assays?
NOMO-1 viab: 55; PD-1 reverse act: -2

What do the screens show for `Cc1cc(C(=O)Nc2cccc3c2O[C@@H](CN(C)C(=O)NC(C)C)[C@H](C)CN([C@H](C)CO)C3=O)n(C)n1`?
NOMO-1 viab: -15

How did C[C@H]1CN([C@@H](C)CO)C(=O)c2cc(NC(=O)CCCCCC(=O)Nc3ccccc3N)ccc2O[C@@H]1CN(C)S(C)(=O)=O do in these assays?
NOMO-1 viab: 16; PD-1 reverse act: 2

What do the screens show for `Cc1noc(C)c1NC(=O)N(C)C[C@@H]1Oc2ccc(NC(=O)Nc3ccc4c(c3)OCO4)cc2CC(=O)N([C@H](C)CO)C[C@@H]1C`?
NOMO-1 viab: -9

From PubChem
